Out of some 410,000 compounds screened, about 2,400 (0.59%) were called active. No stated cut-off is given here; in the data, active means max activation above about 30%; inactive means the rest. What follows is part of a selection rich in actives, with near analogues and random picks from the rest.
target: D(3) dopamine receptor (Homo sapiens) (UniProt P35462); experiment: qHTS of D3 Dopamine Receptor Agonist: qHTS; settings: D3R DiscoveRx beta-arrestin cells, luminescence, 90 min; active compounds read high; further: 0% is about no effect
Sequence (P35462 whole entry, looked up): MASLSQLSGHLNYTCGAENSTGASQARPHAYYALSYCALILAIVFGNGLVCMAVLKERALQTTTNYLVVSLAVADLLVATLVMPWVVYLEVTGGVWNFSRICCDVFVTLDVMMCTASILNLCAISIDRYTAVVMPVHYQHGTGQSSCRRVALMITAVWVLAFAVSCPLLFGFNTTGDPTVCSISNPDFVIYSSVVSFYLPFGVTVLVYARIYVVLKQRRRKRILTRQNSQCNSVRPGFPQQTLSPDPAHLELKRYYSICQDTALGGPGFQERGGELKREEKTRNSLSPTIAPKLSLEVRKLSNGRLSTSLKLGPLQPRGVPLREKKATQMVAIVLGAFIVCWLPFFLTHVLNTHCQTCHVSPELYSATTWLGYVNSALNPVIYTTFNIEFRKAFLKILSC
From the text: D3 DARs represent a very important target for the treatment of several neuropsychiatric disorders. Indeed, one of the most promising therapeutic applications for the D3 DAR is in the area of addiction and related disorders. […] These findings have been observed with a number of addictive substances including cocaine, amphetamine, nicotine, and alcohol. […] Antagonism of the D3 DAR may also be therapeutic in the treatment of schizophrenia or psychosis. […] Since the D3 DAR is expressed in areas of the CNS associated with the control of mood and emotion, it has been hypothesized that selective antagonism of the D3 DAR may be effective in treating psychosis without inducing the motor side effects typically seen with D2 DAR antagonists.
This part of the project aims to discover novel agonist.
NIH Chemical Genomics Center [NCGC]
NIH Molecular Libraries Probe Centers Network [MLPCN]
Assay Submitter (PI): David Sibley, NINDS
Freshly passaged cells are plated in 1536 well white, solid bottom plates at a density of 1500 cells/well in 3microl of complete media. After an overnight incubation at 37 degrees C in 5% CO2, cells are loaded with 23nl of test compound from the compound library (as well as dopamine controls) using a 1536 pintool and incubated at 37 degrees C for 90 minutes. Two microliters of DiscoveRx reagent is then added to all cells, and they are incubated for an additional 30 - 60 minutes at room temperature. Following incubation, luminescence is measured on a ViewLux CCD-based luminometer reader using a 20 sec exposure time.

Compound | max activation
CCOC(=O)c1sc(NC(=O)/C=C/c2ccc(C(C)C)cc2)c(C(=O)OCC)c1C | -9.68% (inactive)
Cc1cc(C)cc(NC(=O)c2cnc3sc(N4CCCC4)nn3c2=O)c1 | 19.3% (inactive)
Cc1noc(C)c1S(=O)(=O)N1CCCC(C(=O)Nc2nccs2)C1 (centres undefined) | 2.46% (inactive)
CN[C@@H]1[C@H](O[C@H]2[C@H](O[C@H]3[C@H](O)[C@@H](O)[C@H](N=C(N)N)[C@@H](O)[C@@H]3N=C(N)N)O[C@@H](C)[C@]2(O)CO)O[C@@H](CO)[C@H](O)[C@H]1O | 4.88% (inactive)
O=C1NS(=O)(=O)c2ccccc21 | 0.55% (inactive)
COc1ccc(-c2cn3c(n2)sc2cc(C(=O)Nc4ccc(F)cc4)ccc23)cc1 | 13.3% (inactive)
c1ccc(-c2cnc(CN3CCN(c4ccccc4)CC3)o2)cc1 | 47.7% (active)
CCc1nc2ccccc2n(CCOCCOCCn2c(=O)c(CC)nc3ccccc32)c1=O | 1.74% (inactive)
C=CCSC1=C(C#N)C(c2cc(Br)c(O)c(OC)c2)CC(=O)N1 (centres undefined) | 9.82% (inactive)
COc1cccc(Nc2nc3ccccc3c3nncn23)c1 | 10.1% (inactive)
COc1ccc(-c2nc3c(s2)CCc2onc(-c4ccc(Br)cc4)c2-3)cc1 | 31.5% (active)
COc1cccc(N2CCN(C(=O)CCCCCn3c(=O)[nH]c4ccccc4c3=O)CC2)c1 | -3.38% (inactive)
CC(C)(C)C(=O)OCc1nc(-c2ccc(O)c(O)c2)cs1 | 117% (active)
CCc1cccc(NC(=O)CN(C)S(=O)(=O)c2ccc3[nH]c4c(c3c2)CCCC4)c1 | -8.32% (inactive)
Cc1cc(C)cc(NS(=O)(=O)c2ccc(-c3cc(C)no3)s2)c1 | -10.7% (inactive)
COc1ccc(-c2noc(CCC(=O)N3CCN(c4cccc(C)c4)CC3)n2)cc1 | 35.7% (active)
Cc1onc(-c2ccc(F)cc2F)c1C(=O)Nc1cccc(C(F)(F)F)c1 | -14.1% (inactive)
CCc1ccc(S(=O)(=O)Nc2cc3c(cc2N2CCCCC2)n(C)c(=O)c(=O)n3C)cc1 | 33.6% (active)
CCN(C(=O)c1sc2cc(OC)ccc2c1Cl)c1ccccc1 | -6.98% (inactive)
Cc1cccc(C(CC(=O)NCC2(c3ccccc3)CCCC2)c2ccccc2)c1O (centres undefined) | -11.1% (inactive)
COc1cccc2c1cc1c(=O)n(CC(=O)N3CCN(c4ccccc4)CC3)nc(C)n12 | 5.49% (inactive)

Compound | max activation
COc1ccc(NC(C)=O)cc1NC(=O)CN1CCN(c2ccc(F)cc2)CC1 | 3.91% (inactive)
COc1ccccc1N1CCN(c2ncnc3sc(C)c(-c4ccccc4)c23)CC1 | 50.8% (active)
CCOCCn1c(-c2ccccc2)nc2ccccc21 | 65.4% (active)
Cc1cc(C)cc(C(=O)NCC(=O)OCC(=O)N2CCCCC2)c1 | -0.844% (inactive)
CC(C)c1ccc(NC(=O)CN(C)S(=O)(=O)c2ccc3c(c2)c(=O)n(C)c(=O)n3C)cc1 | 0.167% (inactive)
C=C1C(=C/C=C2\CCC[C@]3(C)[C@@H]([C@H](C)CCCC(C)(C)O)CC[C@@H]23)C[C@@H](O)C[C@@H]1O | 31.6% (active)
COc1ccc(S(=O)(=O)NCCSc2nnnn2-c2ccccc2)cc1 | -5.06% (inactive)
CCOc1ccc(OCC)c(Nc2nc3ccccc3n3nnnc23)c1 | 5.21% (inactive)
COc1cc(-c2nnc(NC(=O)CS(=O)(=O)c3ccc(Cl)cc3)o2)cc(OC)c1OC | -1.85% (inactive)
CCN(CC)S(=O)(=O)c1ccc2c(c1)N(CC(=O)NCC(C)c1ccccc1)C(=O)CO2 (centres undefined) | -18.9% (inactive)
COC(=O)c1c(NC(=O)c2cc(=O)c3c(C)cc(C)cc3o2)sc2c1CCCC2 | 4.95% (inactive)
CC(=O)O[C@]1(C(C)=O)CC[C@H]2[C@@H]3CCC4=CC(=O)CC[C@]4(C)[C@@]3(F)[C@@H](O)C[C@@]21C | 9.73% (inactive)
CC1CCCN(c2csc3ccc(F)cc3c2=O)C1 (centres undefined) | 5.02% (inactive)
Cc1ccc(Cc2nc3ccccc3nc2SCC(=O)Nc2cccc(C(F)(F)F)c2)cc1 | 4.77% (inactive)
CCOC(=O)c1cc(-c2sc(NC(=O)c3ccccc3)nc2C)n(Cc2ccccc2)n1 | 8.04% (inactive)
Cc1ccc(-c2nn(-c3ccccc3)cc2/C=C/C(=O)Nc2cccc(S(N)(=O)=O)c2)cc1 | 38.3% (active)
Cc1nc(SCCOc2ccc(Cl)cc2)[nH]c(=O)c1Cc1ccccc1 | 1.02% (inactive)
Cc1cccc(N2CCN(C(=O)CCn3c(=O)c4cccn4c4cccnc43)CC2C)c1 (centres undefined) | 14.9% (inactive)
CC(C)Oc1ccc(CNC(=O)C2CCN(c3nc4ccccc4n(C)c3=O)CC2)cc1 | -5.52% (inactive)
COc1ccc(CNC(=O)CCc2c(C)nn(-c3ccc(N4CCCC4)nn3)c2C)cc1 | 9.29% (inactive)
CCOc1ccccc1N(CC)C(=O)c1cc2ccc3cccnc3c2[nH]1 | 8.81% (inactive)

Compound | max activation
CC(C)=CCc1c(O)c(CC=C(C)C)c2occ(-c3ccc(O)cc3)c(=O)c2c1O | 84.1% (active)
Cc1ccccc1NC(=O)c1c(NC(=O)c2ccccc2F)sc2c1CCC(C)C2 (centres undefined) | 4.23% (inactive)
CCOc1cccc2sc(N3CCN(C(=O)C4CC4)CC3)nc12 | -4.91% (inactive)
CCc1ccc(NC(=O)CN2CCC(C(=O)c3ccc(OC)cc3)CC2)cc1 | -15.3% (inactive)
CO[C@H]1C=CO[C@@]2(C)Oc3c(C)c(O)c4c(O)c(c(/C=N/N5CCN(C)CC5)c(O)c4c3C2=O)NC(=O)/C(C)=C\C=C[C@H](C)[C@H](O)[C@@H](C)[C@@H](O)[C@@H](C)[C@H](OC(C)=O)[C@@H]1C | -16.3% (inactive)
S=c1[nH]nc(-c2cccs2)n1/N=C/c1cn(-c2ccccc2)nc1-c1ccc(Cl)cc1 | 44.2% (active)
CCN(CCCNC(=O)c1c(C)oc2ncn(CC(C)C)c(=O)c12)Cc1ccccc1 | -16.4% (inactive)
C/C=C/C1=C(C(=O)O)N2C(=O)[C@@H](NC(=O)[C@H](N)c3ccc(O)cc3)[C@H]2SC1 | -0.123% (inactive)
Cc1ccc(NC(=O)CSc2nc3c([nH]c4ccccc43)c(=O)n2-c2ccccc2)cc1Cl | -9.55% (inactive)
COc1cc(OC)c(C(=O)NNC(=O)c2ccc(NS(=O)(=O)c3cccs3)cc2)cc1OC | 2.22% (inactive)
Cc1ccc(-n2c(SCC(=O)Nc3ncc(Cl)cc3Cl)nc3ccccc32)cc1 | 39.8% (active)
CCc1ccc(C(=O)NC(=S)Nc2ccccc2N2CCOCC2)cc1 | -1.31% (inactive)
CC(C)CCNC(=O)c1[nH]c(C(F)(F)F)nc1-c1ccccc1 | 83.5% (active)
CCOc1ccc(Nc2oc(/C=C/c3ccc(F)cc3)nc2C#N)cc1 | -13.3% (inactive)
CN(C)CCc1c[nH]c2ccc(Cn3cncn3)cc12 | -8.71% (inactive)
Cc1nn(-c2ccc(N3CCCCC3)nn2)c(C)c1CCC(=O)NCc1ccccc1F | 13.4% (inactive)
N#C/C(=C\c1cccc(F)c1)c1nc(-c2cc3c(ccc4ccccc43)oc2=O)cs1 | 4.13% (inactive)
NNc1nnc(NN)c2ccccc12 | -0.65% (inactive)
O=C(Nc1ccon1)c1nc[nH]c1C(=O)NCc1ccccc1 | 12.3% (inactive)
O=C(CCn1ccc2cc(S(=O)(=O)N3CCCC3)ccc21)NCc1cccc(Cl)c1 | -1.61% (inactive)
Cc1cccc(NC(=O)Cn2c(=O)n(CCC(C)C)c(=O)c3cccnc32)c1 | -14.3% (inactive)

Compound | max activation
CC(=O)Nc1cccc(NC(=O)CSc2cn(CC(=O)N3CCCC3)c3ccccc23)c1 | 11.5% (inactive)
CCOc1ccc(Nc2nc(Cc3nnc(SCC(=O)c4ccc(C)cc4)o3)cs2)cc1 | 22.4% (inactive)
COc1ccc(CCNC(=O)CCCn2c(=O)c3ccccc3n(Cc3ccc(C)cc3)c2=O)cc1OC | -1.49% (inactive)
CCOCCc1nn2c(=O)cc(COC(=O)CNC(=O)c3ccc(C(C)(C)C)cc3)nc2s1 | 6.28% (inactive)
Brc1cccc(-c2nnn3c2nc(NC2CCCCC2)c2ccccc23)c1 | -2.96% (inactive)
CCC1CN(S(=O)(=O)c2cc(-c3cc(C)no3)ccc2C)c2cc(C)ccc2O1 (centres undefined) | -8.75% (inactive)
COc1ccc(C(=O)O/N=C(\N)Cc2ccc(Cl)cc2Cl)cc1OC | 36.2% (active)
Cc1ccc2nc(CN3CCN(S(=O)(=O)c4ccc(C)c(C)c4)CC3)oc2c1 | -11.8% (inactive)
COc1cccc(C2=CC(=O)C[C@H](c3ccc(OC)c(OC)c3)C2)c1 | -0.655% (inactive)
COc1cccc(C(=O)Nc2ccc3oc(-c4ccc5ccccc5c4)nc3c2)c1 | 15.1% (inactive)
CCOC(=O)N1CCN(Cc2nc3cc(NC(=O)CC)ccc3n2CC)CC1 | -5.31% (inactive)
O=C(CC1C(=O)NCCN1C(=O)c1ccc([N+](=O)[O-])cc1)Nc1cccc(Cl)c1 (centres undefined) | 38.6% (active)
CCn1cc(C(=O)NCCc2ccccc2)c(=O)c2cc(S(=O)(=O)N3CCCCCC3)ccc21 | -2.07% (inactive)
Cc1cnc(CN(C)C(=O)CC2C(=O)NCCN2Cc2cccc(F)c2F)[nH]1 (centres undefined) | 4.65% (inactive)
Cc1oc2ccc(O)c(CN3CCCCC3)c2c1C(=O)Nc1cccc(C(F)(F)F)c1 | 0.725% (inactive)
CCCCNc1c(-c2cccc(Sc3ccc(OC)cc3)c2)nc2ccccn12 | 13.9% (inactive)
O=C(c1ccco1)N1CCN(C(=O)c2ccc(COc3ccc(F)cc3)o2)CC1 | 1.73% (inactive)
CCOc1cc(/C=C(\C#N)C(=O)Nc2ccccc2C)ccc1OCc1cc(=O)n2nc(CC)sc2n1 | -12.7% (inactive)
CC(CCc1ccccc1)NC(=O)c1cnc(Cl)c(Cl)c1 (centres undefined) | -0.183% (inactive)
NC(=O)c1ncn([C@@H]2O[C@H](CNCc3cnc(N4CCOCC4)s3)[C@@H](O)[C@H]2O)n1 | 0% (inactive)
Cc1ccccc1OCC(=O)Nc1c(C(=O)Nc2ccccc2F)oc2ccccc12 | -10.6% (inactive)

Reference: PubChem BioAssay AID652048 (National Center for Advancing Translational Sciences (NCATS), 2013)
